Experimental data: PubChem BioAssay (NCI)
About 79,000 compounds went through this panel and 15% of them were active in at least one assay; those are over-represented in the sample as a whole. Activity calls are given as the source filed them. No stated cut-off is given here; in the data, active means growth inhibition above about 70%; inactive means the rest.

How the values were obtained:
[1] = NCI Yeast Anticancer Drug Screen. Data for the mlh1 rad18 strain (AID 175); settings: S. cerevisiae mlh1 rad18 strain growth inhibition, hits give high values
In short: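 Growth inhibition of the yeast strain was measured after compound exposure and expressed relative to vehicle-treated controls. The strain carries defined defects in DNA damage repair.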

[2] = NCI Yeast Anticancer Drug Screen. Data for the rad18 strain (AID 177); settings: S. cerevisiae rad18 mutant growth inhibition, hits give high values
In short: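 Yeast carrying a defined DNA damage repair alteration were exposed to compounds. Growth inhibition was expressed relative to vehicle-treated controls.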

[3] = NCI Yeast Anticancer Drug Screen. Data for the rad52 strain (AID 147);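 further: 0% = growth of vehicle-treated control cultures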; settings: S. cerevisiae rad52 mutant growth inhibition, hits give high values
In short: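 Yeast strain carrying a DNA damage repair alteration was exposed to test compounds. Growth inhibition was measured relative to vehicle-treated controls.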

[4] = NCI Yeast Anticancer Drug Screen. Data for the wt1 strain (AID 149);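 further: 0% = growth of vehicle-treated wt1 cultures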; settings: S. cerevisiae wt1 strain (SPY 50644) growth inhibition, hits give high values
In short: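 The wt1 strain was treated with compounds, and growth was compared with vehicle-treated cultures to give inhibition.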

[5] = NCI Yeast Anticancer Drug Screen. Data for the rad50EPP+ strain (AID 151);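 further: 0% = growth of vehicle-treated control cultures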; settings: S. cerevisiae rad50 mutant strain, hits give high values
In short: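 Yeast strain carrying rad50 alteration (rad50EPP+) exposed to compounds; growth inhibition measured relative to vehicle-treated controls.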

[6] = NCI Yeast Anticancer Drug Screen. Data for the mgt1 strain (AID 153); settings: S. cerevisiae mgt1 mutant growth inhibition, hits give high values
In short: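 Yeast mgt1 strain (DNA repair/cell-cycle alteration panel) exposed to compounds; growth inhibition measured relative to vehicle-treated controls.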

[7] = NCI Yeast Anticancer Drug Screen. Data for the rad50 strain (AID 155);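 further: 0% = growth of vehicle-only cultures of the same strain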; settings: S. cerevisiae rad50 strain growth inhibition, hits give high values
In short: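 Cells are treated with compound, grown, and their growth is then scored against vehicle-only cultures of the same repair-deficient yeast strain.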

[8] = NCI Yeast Anticancer Drug Screen. Data for the mec2-1 strain (AID 157); settings: S. cerevisiae mec2-1 strain, hits give high values
In short: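 mec2-1 yeast strain, carrying an alteration in DNA damage repair or cell cycle control, was exposed to compounds; growth inhibition was measured relative to vehicle-treated controls.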

[9] = NCI Yeast Anticancer Drug Screen. Data for the rad14 strain (AID 159);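 further: 0% = growth of vehicle-treated control cultures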; settings: S. cerevisiae rad14 strain growth inhibition, hits give high values
In short: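 Readout: yeast growth inhibition, referenced to vehicle-only cultures. Strain bears a defined alteration in DNA damage repair.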

[10] = NCI Yeast Anticancer Drug Screen. Data for the sgs1 mgt1 strain (AID 161);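 further: 0% = growth of cultures given vehicle only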; settings: S. cerevisiae sgs1 mgt1 strain, hits give high values
In short: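 Compounds are added to genetically altered yeast, and growth is compared with cultures given vehicle alone to give percent inhibition.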

[11] = NCI Yeast Anticancer Drug Screen. Data for the cln2 rad14 strain (AID 165);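 further: 0% = growth equal to vehicle treated cultures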; settings: S. cerevisiae cln2 rad14 strain, hits give high values
In short: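 Yeast carrying cln2 and rad14 alterations (cell cycle control and DNA damage repair) were exposed to compounds. Growth inhibition was measured against vehicle-treated controls.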

[12] = NCI Yeast Anticancer Drug Screen. Data for the bub3 strain (AID 167); settings: S. cerevisiae bub3 mutant strain, hits give high values
In short: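 Part of a panel of yeast mutants defective in DNA damage repair or cell cycle regulation. Each strain is grown with compound, and inhibition is calculated relative to solvent-treated cultures.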

[13] = NCI Yeast Anticancer Drug Screen. Data for the wt2 strain (AID 169);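 further: 0% = growth of vehicle-treated yeast cultures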; settings: S. cerevisiae wt2 strain growth inhibition, hits give high values
In short: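 Yeast cells were exposed to test compounds, and growth inhibition was measured relative to vehicle-treated controls.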

[14] = NCI Yeast Anticancer Drug Screen. Data for the mlh1 strain (AID 171);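 further: 0% = growth of vehicle-treated control cultures of the same strain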; settings: S. cerevisiae mlh1 strain growth inhibition, hits give high values
In short: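 Yeast carrying a defined genetic alteration in DNA damage repair or cell cycle control were exposed to test compounds. Growth inhibition was measured relative to vehicle-treated controls.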

[15] = NCI Yeast Anticancer Drug Screen. Data for the sgs1 strain (AID 173);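 further: 0% = growth of vehicle-only control cultures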; settings: S. cerevisiae sgs1 mutant, hits give high values
In short: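 Yeast mutant strains carrying defined defects in DNA damage repair or cell cycle control were exposed to test compounds. Growth inhibition was scored against vehicle-treated controls.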

[16] = at 5.0 µM (retest, dose inferred, filed as 0.5)
[17] = at 50.0 µM (retest, dose inferred, filed as 5.0)

Measured: growth inhibition

CCN(CC)C(=S)N/N=C(/C)c1cccc(/C(C)=N\NC(=S)N(CC)CC)n1
inactive: [1]; [16] 39% | [2]; at 1.2 µM -1% | [2]; at 3.7 µM 9% | [2]; at 11.0 µM 23% | [2]; at 33.0 µM 59%
active: [1]; [17] 92% | [1]; at 50.0 µM 70.7% | [2]; at 100.0 µM 91%

CC[C@@]1(O)C(=O)OCc2c1cc1n(c2=O)Cc2cc3c(N)cccc3nc2-1
inactive: [3]; at 1.2 µM 54% | [4]; at 1.2 µM 22% | [4]; at 3.7 µM 13% | [4]; at 11.0 µM 7% | [4]; at 33.0 µM 8% | [4]; at 100.0 µM -1% | [5]; at 1.2 µM 13% | [5]; at 3.7 µM 30% | [5]; at 11.0 µM 53% | [5]; at 33.0 µM 54% | [5]; at 100.0 µM 52% | [6]; at 1.2 µM 4% | [6]; at 3.7 µM -3% | [6]; at 11.0 µM 9% | [6]; at 33.0 µM 2% | [6]; at 100.0 µM 5% | [8]; at 1.2 µM -7% | [8]; at 3.7 µM -1% | [8]; [16] 2% | [8]; at 11.0 µM 18% | [8]; at 33.0 µM 23% | [8]; [17] 5% | [8]; at 50.0 µM 36.7% | [8]; at 100.0 µM 30% | [9]; at 1.2 µM -20% | [9]; at 3.7 µM -29% | [9]; at 11.0 µM -25% | [9]; at 33.0 µM -24% | [9]; at 100.0 µM -33% | [10]; [16] 1% | [10]; [17] 14% | [10]; at 50.0 µM 19.9% | [11]; [16] 35% | [11]; [17] -11% | [11]; at 50.0 µM -8.35% | [12]; at 1.2 µM -28% | [12]; at 3.7 µM -32% | [12]; [16] -1% | [12]; at 11.0 µM -26% | [12]; at 33.0 µM -7% | [12]; [17] 1% | [12]; at 50.0 µM -0.65% | [12]; at 100.0 µM -30% | [13]; at 1.2 µM -16% | [13]; at 3.7 µM -9% | [13]; at 11.0 µM -8% | [13]; at 33.0 µM -3% | [13]; at 100.0 µM -16% | [14]; at 1.2 µM 1% | [14]; at 3.7 µM 6% | [14]; at 11.0 µM 11% | [14]; at 33.0 µM 16% | [14]; at 100.0 µM 2% | [15]; at 1.2 µM 0% | [15]; at 3.7 µM -2% | [15]; at 11.0 µM 5% | [15]; at 33.0 µM 5% | [15]; at 100.0 µM 8%
active: [3]; at 3.7 µM 79% | [3]; at 11.0 µM 85% | [3]; at 33.0 µM 82% | [3]; at 100.0 µM 75% | [7]; at 1.2 µM 70% | [7]; at 3.7 µM 87% | [7]; [16] 81% | [7]; at 11.0 µM 88% | [7]; at 33.0 µM 86% | [7]; [17] 84% | [7]; at 50.0 µM 88% | [7]; at 100.0 µM 83%
